Results filed as inconclusive are left out. Activity calls are given as the source filed them. Unless noted, the call rests on the fitted dose curve; in most records, active means well fitted curve in the direction sought with a large enough effect; inconclusive means small, poorly fitted or top-dose-only effect, or another doubt; inactive means no such curve, though single readings can be large; an effect the other way counts as inactive or inconclusive.

Assay [1] has as its target Voltage-gated inwardly rectifying potassium channel KCNH2 (Homo sapiens) (UniProt Q12809). Kind of assay: qHTS Assay for Small Molecule Inhibitors of the Human hERG Channel Activity (AID 588834).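 Further: lower thallium flux fluorescence means stronger hERG block; nearly all actives have a fitted effect of over 50% in size.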 Further: potency means the concentration at half of the fitted maximal effect. An outline of the steps: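 Cells were infected with hERG-BacMam virus for 4 hrs at room temperature, grown overnight, then seeded at 2000/well. After dye loading and roughly 10 min compound treatment, thallium influx was triggered and fluorescence recorded.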
Background: In qHTS, concentration-response curves come from the screen itself.

Assay [2] addresses Glutaminase kidney isoform, mitochondrial (Homo sapiens) (UniProt O94925). Kind of assay: qHTS for Inhibitors of Glutaminase (GLS): LOPAC Validation (AID 624146).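 Further: glutamate product detected by oxidase and peroxidase coupled Amplex red fluorescence gain; series mostly up to about 46 µM; nearly all actives have a fitted effect of over 60% in size.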 An outline of the steps:
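Coupled fluorescence readout: glutamate oxidase/HRP/Amplex Red detect glutamate formed by hKGA from L-glutamine (1 mM solution added). Buffer 45 mM KH2PO4 pH 8.2, 0.02% Tween-20; reads at t0 and 30 min RT.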

The nature of assay [3]: qHTS of Trypanosoma Brucei Inhibitors: LOPAC Validation (AID 624147). The essentials:
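In this concentration-response screen, enzyme-free wells defined baseline while DMSO plates tracked drift. Each reaction combined TbPYK, substrate, compound and 130 uM ADP for 45 min at room temperature. Kinase-Glo Plus luminescence gave the signal.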

Assay [4] deals with Glucagon-like peptide 1 receptor (Homo sapiens) (UniProt P43220). Kind of assay: qHTS of GLP-1 Receptor Agonists: LOPAC Validation (AID 624148).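 Further: luminescence from a luciferase reporter switched on by cAMP; higher luminescence signal means agonism.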 The essentials: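 Agonism scored as increased luciferase luminescence driven by cAMP in HEK293 clones carrying GLP-1R. Cells settled 12 hours, received compound for 4-6 hr at 37 deg C, 5% CO2, and were read after 12 min detection reagent at RT.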
Glucagon-like peptide 1 receptor (Homo sapiens), sequence (P43220 whole entry, looked up): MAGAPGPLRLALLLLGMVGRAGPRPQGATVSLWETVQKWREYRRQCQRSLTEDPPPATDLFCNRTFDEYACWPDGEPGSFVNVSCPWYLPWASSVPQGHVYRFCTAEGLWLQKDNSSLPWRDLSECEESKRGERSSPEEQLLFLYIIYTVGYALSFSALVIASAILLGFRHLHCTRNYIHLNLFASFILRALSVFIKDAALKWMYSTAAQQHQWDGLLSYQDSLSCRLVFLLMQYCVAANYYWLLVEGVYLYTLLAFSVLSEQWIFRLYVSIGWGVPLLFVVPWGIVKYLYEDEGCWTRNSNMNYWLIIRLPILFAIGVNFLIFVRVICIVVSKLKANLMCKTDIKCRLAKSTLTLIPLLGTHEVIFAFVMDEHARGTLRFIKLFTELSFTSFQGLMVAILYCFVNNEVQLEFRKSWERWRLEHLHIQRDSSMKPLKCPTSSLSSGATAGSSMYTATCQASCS

Assay [5] can be described thus: HTS Assay for Allosteric Antagonists of the Human D2 Dopamine Receptor: Hit Validation in HTRF (AID 624455).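 Further: stable D1 dopamine receptor cell line scored for blocking the D1 response.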 An outline of the steps: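 Inhibition of the D1-mediated response is measured by HTRF in cells that stably express the D1 dopamine receptor. Compounds reaching this step are hits from calcium-flux antagonism testing at EC80 dopamine in inducible Hek293 Trex D2 cells.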
For orientation: In TR-FRET formats the signal depends on donor and acceptor labels being close together.

Assay [6] concerns the target Luciferin 4-monooxygenase (Photinus pyralis) (UniProt P08659). The assay is described as follows: Biochemical firefly luciferase enzyme assay for NPC (AID 624030). Further: nearly all actives have a fitted effect of over 70% in size. Further: potency means the concentration at half of the fitted maximal effect. The essentials:
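Direct inhibition of firefly luciferase enzyme (10 nM final, 50 mM Tris Acetate) assessed by luminescence within 5 minutes. Percent activity scaled between DMSO and PTC124 positive control, with concentration-effect curves classified by fit quality and response.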

A short description of assay [7]: S16 Schwann cell viability assay (CellTiter-Glo assay) (AID 624031).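 Further: cellular ATP luminescence as a viability measure; series mostly up to about 58 µM; nearly all actives have a fitted effect of over 70% in size.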 An outline of the steps: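 Native S16 Schwann cells (rat), serum-containing medium, overnight attachment then 24 h drug exposure at 37 °C/5% CO2. CellTiter-Glo ATP signal; normalized to cell-free and vehicle wells.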
Assay [8] in a line: S16 Schwann cell PMP22 intronic element firefly luciferase assay (AID 624032). Further: nearly all actives have a fitted effect of over 30% in size. Further: potency means the concentration at half of the fitted maximal effect. The essentials: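 Luciferase reporter of PMP22 intronic-element expression in stably transfected S16 rat Schwann cells, read by ONE-Glo luminescence after 24 h compound exposure at 37 C. Activity scaled between DMSO (0%) and positive-control PTC124; concentration-effect curves quality-classified.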

A short description of assay [9]: S16 Schwann cell PMP22 intronic element beta-lactamase assay (AID 624044; calls by dose curve; further: nearly all actives have a fitted effect of over 15% in size; further: potency means the concentration at half of the fitted maximal effect). The essentials:
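Beta-lactamase reporter under a PMP22 intronic regulatory element in stable S16 rat Schwann cells; 24 h compound exposure. 460 nm blue signal normalized between DMSO (0%) and potassium clavulanate, with 535 nm FRET tracking viability; curves classed by r2 and response.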

Assay [10] in a line: Cytotoxicity counterscreen for NFkB agonists and antagonists (AID 624476;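 further: potency means the concentration at half of the fitted maximal effect; cells exposed to compound for 48 hours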). (In general: Counterscreens check selectivity or assay interference.)

Glutaminase kidney isoform, mitochondrial (Homo sapiens), sequence (O94925 whole entry, looked up, canonical isoform): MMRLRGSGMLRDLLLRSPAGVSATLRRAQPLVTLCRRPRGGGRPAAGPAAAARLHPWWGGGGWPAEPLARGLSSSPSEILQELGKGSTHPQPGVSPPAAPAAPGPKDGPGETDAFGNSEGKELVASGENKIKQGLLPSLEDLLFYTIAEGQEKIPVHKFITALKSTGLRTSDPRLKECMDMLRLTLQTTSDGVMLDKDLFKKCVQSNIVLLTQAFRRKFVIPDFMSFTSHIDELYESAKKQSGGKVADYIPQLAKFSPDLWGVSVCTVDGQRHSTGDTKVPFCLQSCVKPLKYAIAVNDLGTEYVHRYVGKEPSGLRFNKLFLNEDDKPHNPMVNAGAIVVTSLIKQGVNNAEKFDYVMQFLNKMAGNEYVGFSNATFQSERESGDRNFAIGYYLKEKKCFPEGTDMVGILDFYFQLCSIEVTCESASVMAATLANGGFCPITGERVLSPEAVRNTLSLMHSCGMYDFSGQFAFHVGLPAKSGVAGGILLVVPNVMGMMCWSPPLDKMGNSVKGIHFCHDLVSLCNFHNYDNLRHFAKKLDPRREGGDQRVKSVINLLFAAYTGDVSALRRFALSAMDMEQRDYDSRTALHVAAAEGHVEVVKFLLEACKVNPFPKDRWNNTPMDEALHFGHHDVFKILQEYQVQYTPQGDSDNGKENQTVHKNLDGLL
Luciferin 4-monooxygenase (Photinus pyralis), sequence (P08659 whole entry, looked up): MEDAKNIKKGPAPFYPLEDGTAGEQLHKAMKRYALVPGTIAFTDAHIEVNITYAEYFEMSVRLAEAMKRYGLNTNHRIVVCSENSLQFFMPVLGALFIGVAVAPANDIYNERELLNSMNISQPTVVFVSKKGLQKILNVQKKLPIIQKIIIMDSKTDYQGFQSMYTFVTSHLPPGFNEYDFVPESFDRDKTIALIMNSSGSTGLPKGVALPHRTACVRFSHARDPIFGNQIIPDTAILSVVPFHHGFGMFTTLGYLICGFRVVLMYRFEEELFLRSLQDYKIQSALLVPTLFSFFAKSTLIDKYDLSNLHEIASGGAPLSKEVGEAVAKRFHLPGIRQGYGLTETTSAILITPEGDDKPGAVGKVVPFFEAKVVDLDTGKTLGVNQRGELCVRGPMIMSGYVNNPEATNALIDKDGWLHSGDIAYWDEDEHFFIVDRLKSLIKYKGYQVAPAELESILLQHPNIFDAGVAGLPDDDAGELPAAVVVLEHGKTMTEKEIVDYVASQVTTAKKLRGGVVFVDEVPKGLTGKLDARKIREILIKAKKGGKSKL
Voltage-gated inwardly rectifying potassium channel KCNH2 (Homo sapiens), sequence (Q12809 whole entry, looked up): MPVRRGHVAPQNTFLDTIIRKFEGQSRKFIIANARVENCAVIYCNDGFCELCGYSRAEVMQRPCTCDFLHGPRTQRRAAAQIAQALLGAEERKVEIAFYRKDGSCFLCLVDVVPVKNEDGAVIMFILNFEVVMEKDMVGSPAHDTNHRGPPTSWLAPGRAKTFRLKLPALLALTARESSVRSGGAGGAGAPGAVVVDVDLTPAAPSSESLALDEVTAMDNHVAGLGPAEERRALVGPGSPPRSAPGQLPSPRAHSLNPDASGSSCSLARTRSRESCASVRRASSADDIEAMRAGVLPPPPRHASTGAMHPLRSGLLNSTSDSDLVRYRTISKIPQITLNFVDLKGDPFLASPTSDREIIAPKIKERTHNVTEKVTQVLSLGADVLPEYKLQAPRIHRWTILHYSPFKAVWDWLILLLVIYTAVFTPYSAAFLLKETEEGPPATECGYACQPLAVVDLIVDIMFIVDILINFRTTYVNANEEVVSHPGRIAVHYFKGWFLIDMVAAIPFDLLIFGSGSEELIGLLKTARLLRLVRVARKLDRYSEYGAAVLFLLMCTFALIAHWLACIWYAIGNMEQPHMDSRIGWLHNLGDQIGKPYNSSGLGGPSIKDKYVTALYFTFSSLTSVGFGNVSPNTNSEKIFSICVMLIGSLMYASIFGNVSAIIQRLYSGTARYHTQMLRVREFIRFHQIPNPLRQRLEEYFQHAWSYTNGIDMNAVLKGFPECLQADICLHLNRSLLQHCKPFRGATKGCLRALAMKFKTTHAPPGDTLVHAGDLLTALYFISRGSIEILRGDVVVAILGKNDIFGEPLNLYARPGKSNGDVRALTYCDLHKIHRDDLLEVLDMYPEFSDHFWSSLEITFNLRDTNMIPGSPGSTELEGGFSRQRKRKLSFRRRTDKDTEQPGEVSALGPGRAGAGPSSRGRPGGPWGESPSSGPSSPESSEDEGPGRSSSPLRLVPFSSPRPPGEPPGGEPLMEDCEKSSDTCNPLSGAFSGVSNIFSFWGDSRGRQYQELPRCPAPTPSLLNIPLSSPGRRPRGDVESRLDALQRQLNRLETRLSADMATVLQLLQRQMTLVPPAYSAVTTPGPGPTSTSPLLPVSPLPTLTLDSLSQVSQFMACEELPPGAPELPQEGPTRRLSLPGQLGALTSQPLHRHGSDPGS

For the compound `COc1cc2ncnc(Nc3cccc(Cl)c3)c2cc1OC`, the Potency entry in assay [1] and in assay [5] was “inactive” throughout. Besides, the compound was called inactive in [2], in assay [3] and in assay [4].

Take `OCc1ccc(-c2nn(Cc3ccccc3)c3ccccc23)o1`: the Potency entry in [1] and in [5] was “inactive” each time. The compound was called inactive in assay [2], in assay [3] and in assay [4].

In the case of `CN1CCN(c2c(F)cc3c(=O)c(C(=O)O)cn4c3c2OCN4C)CC1`, the Potency entry in [1], in assay [6], in [7] and in assay [8] was “inactive” in each case.

`Nc1ccc(S(=O)(=O)Nc2ccccn2)cc1`: the Potency entry in assay [1], in assay [6], in [7], in assay [8] and in assay [9] was “inactive” in each case.

As for `CCCCS(=N)(=O)CCC(N)C(=O)O` (stereo unspecified), the Potency entry in assay [1] and in [5] was “inactive” each time. Also, the result in assay [2], in [3] and in [4] was inactive.

Turning to `Oc1c(Cl)cc(Cl)c2cccnc12`, the Potency entry in [1] and in assay [6] was “inactive” each time. In addition, the Potency in [8] is 3.61 µM (active); in assay [9] it was 28.2 µM (active).

In the case of `CCC(C)(C)c1ccc(CC(C)CN2C[C@@H](C)O[C@@H](C)C2)cc1` (stereo partly specified), in assay [1], the Potency is 12.6 µM (active). Further, the Potency result in assay [6], in assay [7], in assay [8] and in assay [9] was “inactive” throughout.

On to `CCn1cc(C(=O)O)c(=O)c2cc(F)c(N3CCNCC3)nc21`, for which the Potency entry in assay [1], in assay [6], in assay [7] and in [8] was “inactive” in each case.

As to `CN(Cc1cc(Br)cc(Br)c1N)C1CCCCC1`, the Potency is 3.16 µM (active) in assay [1] and 36.1 µM (active) in assay [8]. The Potency entry in assay [6] is “inactive”.

Turning to `O=C(O)C1CCCN(CCC=C(c2ccccc2)c2ccccc2)C1` (stereo unspecified), the Potency in [1] was 11.2 µM (active). The compound was called inactive in assay [2], in assay [3] and in [4]. Also, the Potency entry in [5] was “inactive”.

For `CCn1cc(C(=O)O)c(=O)c2cc(F)c(N3CCNCC3)cc21`, the Potency entry in [1], in assay [6], in assay [7] and in assay [8] was “inactive” each time.

As for `O[C@@H](CNC[C@H](O)[C@H]1CCc2cc(F)ccc2O1)[C@@H]1CCc2cc(F)ccc2O1`, the Potency result in assay [6] was “inactive”.

As to `O=c1oc2c(O)c(O)cc3c(=O)oc4c(O)c(O)cc1c4c23`, the Potency result in [1], in assay [7] and in [8] was “inactive” each time. For the same compound, in [6], the Potency was 36.1 µM (active).

`O=NN(CCCl)C(=O)NC1CCCCC1`: the Potency entry in assay [1], in [6], in assay [7], in [8] and in [9] was “inactive” each time.

For `O=S(=O)(c1cccc2cnccc12)N1CCCNCC1`, the Potency result in [1], in [6], in assay [7] and in assay [8] was “inactive” throughout.

With `CCN(C)C(=O)Oc1cccc([C@H](C)N(C)C)c1`, the Potency entry in assay [1], in assay [6], in assay [7] and in assay [8] was “inactive” each time.

For `O=C(O)c1cccnc1`, the Potency result in assay [1], in assay [6], in [7] and in [8] was “inactive” in each case.

For `CNC(=O)c1cc(Oc2ccc(NC(=O)Nc3ccc(Cl)c(C(F)(F)F)c3)cc2)ccn1`, the Potency in assay [1] is 7.08 µM (active); in assay [8], 12.8 µM (active); in assay [9], 15.8 µM (active); in assay [10], 18.7 µM (active). Besides, the Potency result in assay [6] was “inactive”.

For the compound `CCCc1nc(C)c2c(=O)[nH]c(-c3cc(S(=O)(=O)N4CCN(CC)CC4)ccc3OCC)nn12`, the Potency result in [1], in [6] and in [8] was “inactive” each time.

Regarding `COCCCOc1cc(C[C@@H](C[C@H](N)[C@@H](O)C[C@H](C(=O)NCC(C)(C)C(N)=O)C(C)C)C(C)C)ccc1OC`, the Potency entry in [6] is “inactive”.

On to `CN(CCOc1ccc(CC2SC(=O)NC2=O)cc1)c1ccccn1` (stereo unspecified), for which the Potency result in assay [1], in assay [7], in assay [8] and in [9] was “inactive” in each case.

With `COc1cccc(N(C)C(=S)Oc2ccc3c(c2)CCCC3)n1`, the Potency in [1] is 3.16 µM (active). Also, the Potency entry in [6] and in assay [9] was “inactive” each time.

As to `CC[C@H](NC(C)C)[C@H](O)c1ccc(O)c2[nH]c(=O)ccc12`, the Potency entry in [1], in assay [6], in [7], in assay [8] and in [9] was “inactive” each time.

As to `O=S(=O)(O)CCS`, the Potency entry in [1], in assay [6], in assay [7], in assay [8] and in [9] was “inactive” in each case.

For `C#CCN[C@@H]1CCc2ccccc21`, the Potency result in assay [1], in assay [6], in assay [7] and in [8] was “inactive” in each case.

The values above are taken from PubChem BioAssay (NCATS).
